These results are taken from the supplement of paper PMC6522484.

For assay [1], the system named is DLD1. In words: cell viability (CellTiter-Glo) relative to plate median (fraction of plate median); higher = more viable cells. The following applies: 5 µM; treatment time 24 h; reporter: 7TFP. In a few lines:
(§1)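 Colorectal cancer cell lines stably transduced with lentiviral TCF/Wnt firefly luciferase reporters (7TFP or TCF4/Wnt) were seeded in 384-well plates. 24 h later they received library compounds at a final 5 µM for 24 h. Parallel plates were read for firefly luciferase or CellTiterGlo luminescence on a Tecan F500 reader. Each well's signal was normalised to the plate median (webcellHTS2, additive, no log transformation), and the mean of two independent replicates is reported.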
On the technique in general: Cellular ATP, detected with luciferase, serves as a proxy for viable cell number.

For assay [2], the system named is HCT116. The assay is described as above. The following applies: 5 µM; treatment time 24 h; reporter: TCF4/Wnt. In short, it runs like this:
as §1

Assay [3] has as its system SW480. Described as above. The note with it: 5 µM; treatment time 24 h; reporter: 7TFP. In a few lines:
as §1

The test system of assay [4] is DLD1. As to the kind of experiment: TCF/Wnt firefly luciferase reporter signal relative to plate median (fraction of plate median); higher = higher Wnt reporter signal. The note with it: 5 µM; treatment time 24 h; reporter: 7TFP. In short, it runs like this: as §1
(In general: In a reporter assay the amount or activity of a reporter protein is the signal.)

Assay [5] deals with SW480. The description is as above. The note with it: 5 µM; treatment time 24 h; reporter: 7TFP. In a few lines:
as §1

± gives the standard deviation of the averaged measurements.

As for `CC(NC(C)(C)C)C(=O)c1cccc(Cl)c1` (stereo not given), the results for the cell viability in assay [1], in assay [2] and in assay [3] were 1.02 ± 0.037, 1.02 ± 0.021 and 1.02 ± 0.021, respectively. Also, the “TCF/Wnt firefly luciferase reporter signal” value in assay [4] is 1.11 ± 0.057; in assay [5], 1.02 ± 0.11.

Take `NC(=O)Cc1ccccc1` [Phenylacetamide]: the figures for the cell viability in assay [1], in assay [2] and in assay [3] were 1.11 ± 0.071, 1.005 ± 0.0071 and 1.01 ± 0.016, respectively. Further, the figures for the “TCF/Wnt firefly luciferase reporter signal” value in assay [4] and in assay [5] were 1.11 ± 0.14 and 1.11, respectively.

As for `CC(C)=CCC[C@]1(C)C=Cc2c(O)c3c(c(CC=C(C)C)c2O1)O[C@]12C(=C[C@@H]4C[C@H]1C(C)(C)O[C@@]2(C/C=C(/C)C(=O)O)C4=O)C3=O`, the figures for the cell viability in assay [1], in assay [2] and in assay [3] were 0.965 ± 0.12, 0.993 ± 0.053 and 1.09 ± 0.14, respectively. The “TCF/Wnt firefly luciferase reporter signal” value in assay [4] was determined as 1.05 ± 0.095; in assay [5] it was 1.09 ± 0.028.

For the compound `CNC(C)(C)Cc1ccccc1`, the cell viability in assay [1] turned out to be 1.02; in assay [2], 1.01 ± 0.021; in assay [3], 1.06 ± 0.014. The “TCF/Wnt firefly luciferase reporter signal” value in assay [4] was determined as 1.09; in assay [5] it was 0.932 ± 0.04.

As to `CC1(C)C2C[C@@H](O)[C@]3(C)C(CC[C@@]4(C)[C@H](c5ccoc5)OC(=O)[C@H]5O[C@]543)[C@@]2(C)[C@@H](O)C[C@H]1O` (stereo not given in full), the cell viability in assay [1] is 1.02 ± 0.071; in assay [2], 0.963 ± 0.081; in assay [3] it was 0.989 ± 0.0057. The “TCF/Wnt firefly luciferase reporter signal” value in assay [4] turned out to be 1.07 ± 0.18; in assay [5], 0.936 ± 0.055.

As for `C=CCc1ccc(OC)cc1`, the cell viability in assay [1] was found to be 1.06 ± 0.092; in assay [2], 1 ± 0.025; in assay [3] it was 1.03 ± 0.035. For the same compound, the “TCF/Wnt firefly luciferase reporter signal” value in assay [4] turned out to be 1.2 ± 0.11; in assay [5] it was 1.025 ± 0.0071.

In the case of `CCN1C[C@]2(OC(=O)c3ccccc3NC(C)=O)CC[C@H](OC)[C@@]34[C@@H]2C[C@@H]([C@@H]13)[C@@]1(O)C[C@H](OC)[C@H]2C[C@@H]4[C@]1(O)[C@H]2OC`, the cell viability came to 0.987 ± 0.033 in assay [1], 0.988 ± 0.032 in assay [2] and 0.9965 ± 0.005 in assay [3]. Besides, the “TCF/Wnt firefly luciferase reporter signal” value in assay [4] is 0.905 ± 0.083; in assay [5] it was 0.98 ± 0.057.

On to `O=c1ccc2c(O)c3ccoc3cc2o1`, for which the cell viability was determined as 1.005 ± 0.0071 in assay [1], 0.8825 ± 0.005 in assay [2] and 1.02 ± 0.028 in assay [3]. For the same compound, the “TCF/Wnt firefly luciferase reporter signal” value in assay [4] turned out to be 0.926 ± 0.037; in assay [5], 0.886 ± 0.034.

In the case of `O=[N+]([O-])O[C@@H]1CO[C@H]2[C@@H]1OC[C@@H]2O`, the cell viability turned out to be 0.98 ± 0.018 in assay [1], 1.06 ± 0.028 in assay [2] and 1.02 ± 0.03 in assay [3]. Moreover, the “TCF/Wnt firefly luciferase reporter signal” value in assay [4] amounted to 0.989 ± 0.28; in assay [5] it was 0.915 ± 0.12.

As to `O=c1cccc2n1C[C@@H]1CNC[C@H]2C1`, the cell viability is 0.978 ± 0.045 in assay [1], 0.981 ± 0.015 in assay [2] and 1.005 ± 0.0071 in assay [3]. The “TCF/Wnt firefly luciferase reporter signal” value in assay [4] stood at 0.84 ± 0.15; in assay [5], 0.907 ± 0.044.

Take `N#C/C(=C\c1ccc(O)cc1)C(=O)O` [alpha-CYANO-4-HYDROXYCINNAMIC ACID]: the values for the cell viability in assay [1], in assay [2] and in assay [3] were 1.01 ± 0.014, 1.04 ± 0.058 and 0.9385 ± 0.0078, respectively. For the same compound, the “TCF/Wnt firefly luciferase reporter signal” value in assay [4] amounted to 0.996 ± 0.034; in assay [5] it was 0.913 ± 0.033.

As for `CC(C)=CCCC1(C)C=Cc2c(O)c3c(c(CC=C(C)C)c2O1)OC12C(=CC4CC1C(C)(C)OC2(C/C=C(/C)C(=O)O)C4O)C3=O` (stereo not given), the cell viability in assay [1] came to 0.911 ± 0.11; in assay [2], 0.979 ± 0.016; in assay [3], 0.996 ± 0.1. The results for the “TCF/Wnt firefly luciferase reporter signal” value in assay [4] and in assay [5] were 0.848 ± 0.069 and 0.921 ± 0.054, respectively.

Regarding `COc1ccc(/C=C/c2cc(O)cc(O)c2)cc1`, the cell viability came out at 1.05 ± 0.057 in assay [1], 1.01 ± 0.021 in assay [2] and 0.982 ± 0.018 in assay [3]. Also, the “TCF/Wnt firefly luciferase reporter signal” value was 1.25 ± 0.33 in assay [4] and 1.21 ± 0.099 in assay [5].

For the compound `COc1cc2c(c3oc4cccc(O)c4c(=O)c13)[C@@H]1C=CO[C@@H]1O2` [Sterigmatocystin], the cell viability in assay [1] was found to be 1.1 ± 0.16; in assay [2] it was 1.17 ± 0.014; in assay [3], 1.08 ± 0.057. Moreover, the figures for the “TCF/Wnt firefly luciferase reporter signal” value in assay [4] and in assay [5] were 0.845 ± 0.25 and 0.902 ± 0.077, respectively.

As for `CC1C=CC=CCCC=CC=CC=CC=CC(OC2OC(C)C(O)C(N)C2O)CC2OC(O)(CC(O)C(O)CCC(O)CC(O)CC(O)CC(=O)OC(C)C(C)C1O)CC(O)C2C(=O)O` (stereo not given), the cell viability in assay [1] turned out to be 0.932 ± 0.04; in assay [2], 0.906 ± 0.023; in assay [3] it was 0.973 ± 0.031. Besides, the “TCF/Wnt firefly luciferase reporter signal” value in assay [4] was determined as 0.874 ± 0.0014; in assay [5], 0.762 ± 0.0092.

Turning to `COc1cc(O)c2c(=O)oc3cc(O)cc(C)c3c2c1` [Alternariol-9-methylether], the cell viability in assay [1] is 0.979 ± 0.044; in assay [2] it was 1.03 ± 0.073; in assay [3] it was 1.01 ± 0.042. Further, the “TCF/Wnt firefly luciferase reporter signal” value in assay [4] came to 0.946 ± 0.1; in assay [5], 1.06 ± 0.064.

Turning to `COP(=S)(OC)Oc1ccc(Sc2ccc(OP(=S)(OC)OC)cc2)cc1`, the cell viability was 1.025 ± 0.0071 in assay [1], 1.06 ± 0.014 in assay [2] and 0.987 ± 0.011 in assay [3]. The results for the “TCF/Wnt firefly luciferase reporter signal” value in assay [4] and in assay [5] were 1.06 ± 0.092 and 1.04 ± 0.014, respectively.

As for `CC(C)=CCC[C@@H](C(=O)O)[C@H]1CC[C@@]2(C)C3=C(CC[C@]12C)[C@@]1(C)CC[C@H](O)C(C)(C)[C@@H]1CC3` [Trametenolic acid], the cell viability in assay [1] was 0.995 ± 0.022; in assay [2] it was 1.07 ± 0.071; in assay [3], 1.02 ± 0.028. Moreover, the results for the “TCF/Wnt firefly luciferase reporter signal” value in assay [4] and in assay [5] were 1.08 ± 0.085 and 1.12 ± 0.13, respectively.

With `COc1ccc(OC)c(C(O)C(C)N)c1` (stereo not given), the figures for the cell viability in assay [1], in assay [2] and in assay [3] were 0.976 ± 0.1, 0.974 ± 0.037 and 0.926 ± 0.029, respectively. For the same compound, the entries for the “TCF/Wnt firefly luciferase reporter signal” value in assay [4] and in assay [5] were 0.976 ± 0.031 and 1.13 ± 0.11, respectively.

With `COC(=O)NC(=S)Nc1ccccc1NC(=S)NC(=O)OC`, the cell viability in assay [1] was determined as 0.944 ± 0.071; in assay [2], 0.966 ± 0.09; in assay [3] it was 0.973 ± 0.0071. In addition, the “TCF/Wnt firefly luciferase reporter signal” value came out at 1.17 ± 0.042 in assay [4] and 1.02 ± 0.31 in assay [5].

`Cl[C@H]1[C@H](Cl)[C@@H](Cl)[C@@H](Cl)[C@H](Cl)[C@H]1Cl`: the figures for the cell viability in assay [1], in assay [2] and in assay [3] were 1.05 ± 0.014, 1.035 ± 0.0071 and 1.04 ± 0.042, respectively. Besides, the “TCF/Wnt firefly luciferase reporter signal” value came out at 1.05 ± 0.05 in assay [4] and 1.15 ± 0.05 in assay [5].

For the compound `CC[C@@H](C(=O)[C@@H](C)[C@@H](O)[C@H](C)[C@@H]1O[C@@H]([C@@H](CC)C(=O)O)CC[C@@H]1C)[C@H]1O[C@]2(C=C[C@@H](O)[C@]3(CC[C@@](C)([C@H]4CC[C@](O)(CC)[C@H](C)O4)O3)O2)[C@H](C)C[C@@H]1C`, the cell viability was determined as 0.948 ± 0.14 in assay [1], 0.978 ± 0.073 in assay [2] and 1.07 ± 0.05 in assay [3]. Besides, the “TCF/Wnt firefly luciferase reporter signal” value in assay [4] turned out to be 0.783 ± 0.11; in assay [5], 0.897 ± 0.089.

On to `C[C@]12CC[C@H](O)C[C@@H]1CC[C@@H]1[C@@H]2CC[C@]2(C)C(=O)CC[C@@H]12`, for which the figures for the cell viability in assay [1], in assay [2] and in assay [3] were 0.956 ± 0.038, 0.9945 ± 0.0078 and 1.01 ± 0.11, respectively. For the same compound, the “TCF/Wnt firefly luciferase reporter signal” value worked out at 1.075 ± 0.0071 in assay [4] and 1.01 ± 0.033 in assay [5].

Regarding `C/C=C(/C)C(=O)O[C@H]1CC[C@@]2(C)[C@@H]3CC[C@H]4[C@]5(O)C[C@H](O)[C@@]6(O)[C@@H](CN7C[C@@H](C)CC[C@H]7[C@@]6(C)O)[C@]5(O)C[C@]42O[C@]13O`, the cell viability was found to be 0.9805 ± 0.0064 in assay [1], 0.892 ± 0.06 in assay [2] and 1.04 ± 0.064 in assay [3]. The “TCF/Wnt firefly luciferase reporter signal” value in assay [4] is 1.16 ± 0.064; in assay [5], 1.185 ± 0.0071.
